Laboratory results: PubChem BioAssay (NCATS)
Unmarked numbers belong to inactive results. Results filed as inconclusive are left out. The source made the active and inactive calls. Unless noted, the call rests on the fitted dose curve; in most records, active means well fitted curve in the direction sought with a large enough effect; inconclusive means small, poorly fitted or top-dose-only effect, or another doubt; inactive means no such curve, though single readings can be large; an effect the other way counts as inactive or inconclusive.

Assays:
[1] = biological target: Lysosomal acid glucosylceramidase (Homo sapiens) (UniProt P04062); assay: Glucocerebrosidase-p2 (AID 348; in the data active means potency below about 10 µM; further: potency means the concentration at half of the fitted maximal effect); conditions: purified GBA, blue fluorogenic substrate, 40 min
Summary of the method: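 Normal human glucocerebrosidase (0.2 nM) with blue fluorogenic substrate (80 uM final) in citrate/phosphate pH 5.9 with 10mM sodium taurocholate, 0.01% tween-20; 40 min RT, NaOH/glycine stop; fluorescence Ex 365/Em 440; AC50 from a titration from 0.6 nM upwards.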

[2] = AP1 Signaling Pathway (AID 357; active means well fitted curve in either direction with a large enough effect, not every such curve was filed as active;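 further: ME-180 reporter cells stimulated with EGF at its EC50 level; on the % scale 0 is the no-effect control and ±100 the full control effect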); conditions: ME-180 AP-1-bla reporter, EGF-induced, beta-lactamase ratio, 5 h; at 7.69 µM (top of the series) unless noted
Summary of the method: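 AP-1-bla ME-180 cells, Opti-MEM + 0.5% dialyzed FBS, plated overnight 37 °C. Cpd titration + EC50 EGF, 5 h 37 °C. CCF4 2.5 h RT; ex 405, em 460/530 ratio → %activity, AC50.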

[3] = NFAT Signaling Pathway (AID 444; active means well fitted curve in either direction with a large enough effect, not every such curve was filed as active;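 further: carbachol stimulus at about its EC50 of 1 µM final; on the % scale 0 is the no-effect control and ±100 the full control effect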); conditions: Jurkat NFAT-bla M1, carbachol, beta-lactamase ratio, 5 h; at 7.69 µM (top of the series) unless noted
Summary of the method: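 Jurkat cells carrying an NFAT-driven β-lactamase reporter and co-transfected muscarinic M1 receptor were treated with compound plus carbachol (1 uM final, an EC50 level) for 5 h at 37 °C. CCF4 loading followed for 1 h at RT; 460/530 nm ratio gave %activity.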

[4] = Stat Signaling Pathway (AID 446; active means well fitted curve in either direction with a large enough effect, not every such curve was filed as active;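 further: ME-180 cervical cancer cells given 40 pM IL-6 alongside compound; SIE-controlled beta-lactamase reporter measured as 460/530 nm FRET emission ratio; on the % scale 0 is the no-effect control and ±100 the full control effect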); conditions: ME-180 SIE beta-lactamase reporter, IL-6 stimulated, 5 h; at 7.69 µM (top of the series) unless noted
Summary of the method: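 Compound effects on IL-6-induced STAT reporter activity were measured in ME-180 cells. After overnight culture, cells were co-treated with 40 pM IL-6 for 5 hrs before beta-lactamase substrate loading at room temperature.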

[5] = biological target: Glucocorticoid receptor (Homo sapiens) (UniProt P04150); assay: GR-GFP Redistribution (AID 450;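 active means compounds whose dose series gives a full or clear partial fitted curve of increased nuclear translocation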; further: potency means the concentration at half of the fitted maximal effect); conditions: U2OS GR-GFP nuclear translocation, laser cytometry, 2 h
[6] = biological target: Glucocorticoid receptor (Homo sapiens) (UniProt P04150); assay: GR-EFC Redistribution (AID 451; calls by dose curve; further: potency means the concentration at half of the fitted maximal effect); conditions: CHO-K1 GR-EFC translocation, beta-gal luminescence, 2 h
Summary of the method: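 CHO-K1 cells stably expressing nuclear-localized β-gal enzyme acceptor and GR fused C-terminally to the enzyme donor fragment; ligand-driven nuclear translocation restores β-gal by complementation. Compounds titrated up to 46 uM final, 2 h at 37 °C; luminescence read.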

[7] = biological target: Mitogen-activated protein kinase 10 (Mus musculus) (UniProt Q61831); assay: JNK3 AlphaScreen Assay (AID 530; active means well fitted curve in either direction with a large enough effect, not every such curve was filed as active;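 further: kinase came from lysate of stimulated human HepG2 cells; signal reports phosphorylation of biotinylated GST-cJun 1-79 at Ser73 with 10 µM ATP; on the % scale 0 is the no-effect control and ±100 the full control effect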); conditions: JNK3 lysate, c-Jun phosphorylation; series mostly up to 57.1 µM
Summary of the method: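 Phosphorylation of biotinylated GST-cJun(1-79) at Ser73 is measured by AlphaScreen proximity luminescence. Enzyme is JNK3 in HepG2 lysates activated with interleukin-1beta and tumor necrosis factor alpha; ATP is 10 uM final.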

[8] = biological target: 3',5'-cyclic-AMP phosphodiesterase 4B (Homo sapiens) (UniProt Q07343); assay: qHTS Assay for Inhibitors of PDE-IV (AID 607; active means well fitted activation curve with a large enough effect in the main read-out, with a control signal flat, not every such curve was filed as active; further: % of control where 0% means no effect); conditions: HEK293 ACTOne CNG channel cells, membrane potential fluorescence; series mostly up to 22.9 µM
Summary of the method: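 ACTOne HEK293 cells carry a modified cAMP-gated CNG channel and express endogenous PDE4; plated 1000 cells/well, compounds up to 22.9 uM final. Membrane-potential dye fluorescence (ex 535/em 590) was read; parental cells received 10 uM forskolin + 100 uM RO 20-1724.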

[9] = biological target: Dual specificity protein kinase CLK4 (Homo sapiens) (UniProt Q9HAZ1); assay: qHTS Assay for Inhibitors of CDC-like Kinase 4 (Kinase-Glo Assay) (AID 1770); conditions: recombinant Clk4, Kinase-Glo ATP depletion luminescence; series mostly up to 66.7 µM; further: nearly all actives have a fitted effect of over 65% in size; further: potency means the concentration at half of the fitted maximal effect
Summary of the method: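 25 nM Clk4 with 100 uM RS repeat peptide and 1 uM ATP (final) in Tris pH7.5, 10 mM MgCl2, 4.5 h at room temperature. Remaining ATP measured by Kinase-Glo luciferase luminescence.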

[10] = biological target: Dual specificity protein kinase CLK4 (Homo sapiens) (UniProt Q9HAZ1); assay: qHTS Assay for Inhibitors of CDC-like Kinase 4 (ADP-Glo Assay) (AID 1771); conditions: recombinant CLK4, ADP-Glo luminescence; series mostly up to 80 µM; further: nearly all actives have a fitted effect of over 70% in size; further: potency means the concentration at half of the fitted maximal effect
Summary of the method: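 ADP production was read by ADP-Glo luminescence after residual ATP depletion, following 1 h room-temperature reaction of 25 nM Clk4, 1 uM ATP and 100 uM RS peptide with MgCl2, EGTA, DTT and Triton X-100.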

[11] = biological target: Dual specificity protein kinase CLK4 (Homo sapiens) (UniProt Q9HAZ1); assay: qHTS Assay for Inhibitors of CDC-like Kinase 4 (ADP-FP Assay) (AID 1795); conditions: Transcreener ADP fluorescence polarization; series mostly up to 50 µM; further: nearly all actives have a fitted effect of over 60% in size; further: potency means the concentration at half of the fitted maximal effect
Summary of the method: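 Recombinant Clk4 (6.25 nM) phosphorylated 100 uM RS repeat peptide with 1 uM ATP in 25 mM Tris pH 7.5, 10 mM MgCl2, 0.5 mM EGTA, 2.5 mM DTT, 0.01% Triton X-100 for 1 h. ADP was detected by Transcreener ADP2 competitive fluorescence polarization after 30 min at room temperature.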

[12] = biological target: Ubiquitin carboxyl-terminal hydrolase 1 (Homo sapiens) (UniProt O94782); assay: Inhibitors of USP1/UAF1: Pilot qHTS (AID 504865); conditions: purified USP1/UAF1, Ub-rhodamine cleavage fluorescence; series mostly up to 54.9 µM;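 further: rhodamine fluorescence freed from ubiquitin-rhodamine substrate followed over time; top concentration of the series differs between compounds; on the % scale 0 is the no-effect control and ±100 the full control effect; nearly all actives have a fitted effect of over 35% in size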
Summary of the method: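 USP1/UAF1 complex at 1 nM preincubated 15 min at room temperature with compound, then Ub-Rho substrate added at 150 nM final. Fluorescence (480/540 nm) read kinetically in 50 mM HEPES pH 7.8, 0.5 mM EDTA, 1 mM TCEP, 0.1 mg/ml BSA, 0.01% Tween-20.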

[13] = Primary qHTS for small molecule stabilizers of the endoplasmic reticulum resident proteome: Secreted ER Calcium Modulated Protein (SERCaMP) assay (AID 1508630); conditions: SH-SY5Y GLuc-SERCaMP (Gaussia luciferase released on ER calcium loss) secretion, thapsigargin, luminescence; series mostly up to 38.4 µM; further: on the % scale 0 is the no-effect control and ±100 the full control effect
Summary of the method: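 The SH-SY5Y reporter protocol was run at 3 concentrations up to 38.3 uM (primary) or 11 concentrations (follow-up): 16 h compound, 100 nM thapsigargin for 4 h, then extracellular luciferase luminescence.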

[14] = biological target: Cytochrome P450 2C9 (Homo sapiens) (UniProt P11712); assay: qHTS Assay for Inhibitors and Substrates of Cytochrome P450 2C9 (AID 883); conditions: recombinant CYP2C9, luciferin-H luminescence, 60 min; series mostly up to 57.1 µM; further: on the % scale 0 is the no-effect control and ±100 the full control effect; nearly all actives have a fitted effect of over 60% in size
Summary of the method: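 A luminogenic readout tracked human CYP2C9 (10nM) converting deoxyluciferin (100uM, at KM) in 25mM KPO4 during 60 min at 37C with regenerated NADPH. Values normalized to 57uM sulphaphenazole as complete inhibition.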

[15] = biological target: Cytochrome P450 3A4 (Homo sapiens) (UniProt P08684); assay: qHTS Assay for Activators of Cytochrome P450 3A4 (AID 885); conditions: recombinant CYP3A4, Luciferin-PPXE luminescence, 60 min; series mostly up to 57.1 µM; further: nearly all actives have a fitted effect of over 65% in size
Summary of the method: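 CYP3A4 activity: Luciferin-PPXE O-dealkylation, 25uM substrate, 200mM KPO4, RT throughout. Read-out is luciferase luminescence; higher values reflect activation.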

[16] = biological target: Cytochrome P450 3A4 (Homo sapiens) (UniProt P08684); assay: qHTS Assay for Inhibitors and Substrates of Cytochrome P450 3A4 (AID 884); conditions: recombinant CYP3A4, Luciferin-PPXE luminescence; series mostly up to 57.1 µM; further: potency means the concentration at half of the fitted maximal effect; nearly all actives have a fitted effect of over 50% in size
Summary of the method: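 Luminescent readout of luciferin produced by CYP3A4 (20 nM) dealkylation of Luciferin-PPXE, 25 uM (its KM). NADPH-driven reaction ran 60 min at RT after 10 min compound preincubation; data scaled to 57 uM ketoconazole as 100% inhibition.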

[17] = biological target: Cytochrome P450 2D6 (Homo sapiens) (UniProt P10635); assay: qHTS Assay for Inhibitors and Substrates of Cytochrome P450 2D6 (AID 891); conditions: recombinant CYP2D6, luciferin-ME EGE luminescence; series mostly up to 57.1 µM; further: potency means the concentration at half of the fitted maximal effect; nearly all actives have a fitted effect of over 60% in size
Summary of the method: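 Luminescent read-out of luciferin formed by 5 nM human CYP2D6 demethylating 30 uM Luciferin-ME EGE (Km level) over 60 min at room temperature after NADPH regeneration addition. Data normalized to full inhibition by 1.43 uM quinidine.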

[18] = qHTS Assay for Identification of Small Molecule Agonists for Hypoxia Response Element Signaling Pathway (AID 914; active means well fitted activation curve with a large enough effect in the signal ratio, with a control signal flat, not every such curve was filed as active; the % refers to the signal ratio; further: potency means the concentration at half of the fitted maximal effect); conditions: ME-180 (cervical carcinoma) HRE-bla reporter, beta-lactamase ratio, CoCl2, 17 h; activation: stronger effect = higher value
Summary of the method: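 In Opti-MEM containing 0.5% dialyzed FBS and 10 mM HEPES, ME-180 HRE-bla cells received a compound titration and EC50 CoCl2. They were incubated 17 hours, then CCF4-loaded 2.5 hours at room temperature before ratio reading.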

Sequence of Cytochrome P450 3A4 (Homo sapiens) (P08684 whole entry, looked up): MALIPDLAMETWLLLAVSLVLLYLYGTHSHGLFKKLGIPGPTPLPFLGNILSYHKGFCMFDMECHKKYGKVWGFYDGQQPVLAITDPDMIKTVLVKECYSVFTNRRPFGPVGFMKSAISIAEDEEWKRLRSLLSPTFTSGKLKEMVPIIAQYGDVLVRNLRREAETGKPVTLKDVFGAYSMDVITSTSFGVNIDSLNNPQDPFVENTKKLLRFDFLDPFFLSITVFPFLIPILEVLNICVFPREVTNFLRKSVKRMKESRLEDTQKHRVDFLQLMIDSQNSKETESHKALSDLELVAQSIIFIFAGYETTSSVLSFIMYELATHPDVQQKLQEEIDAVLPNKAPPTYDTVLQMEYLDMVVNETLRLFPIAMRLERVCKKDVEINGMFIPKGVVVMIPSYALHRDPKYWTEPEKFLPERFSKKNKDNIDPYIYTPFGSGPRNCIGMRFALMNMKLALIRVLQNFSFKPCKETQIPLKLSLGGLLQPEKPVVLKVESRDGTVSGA
Sequence of 3',5'-cyclic-AMP phosphodiesterase 4B (Homo sapiens) (Q07343 whole entry, looked up): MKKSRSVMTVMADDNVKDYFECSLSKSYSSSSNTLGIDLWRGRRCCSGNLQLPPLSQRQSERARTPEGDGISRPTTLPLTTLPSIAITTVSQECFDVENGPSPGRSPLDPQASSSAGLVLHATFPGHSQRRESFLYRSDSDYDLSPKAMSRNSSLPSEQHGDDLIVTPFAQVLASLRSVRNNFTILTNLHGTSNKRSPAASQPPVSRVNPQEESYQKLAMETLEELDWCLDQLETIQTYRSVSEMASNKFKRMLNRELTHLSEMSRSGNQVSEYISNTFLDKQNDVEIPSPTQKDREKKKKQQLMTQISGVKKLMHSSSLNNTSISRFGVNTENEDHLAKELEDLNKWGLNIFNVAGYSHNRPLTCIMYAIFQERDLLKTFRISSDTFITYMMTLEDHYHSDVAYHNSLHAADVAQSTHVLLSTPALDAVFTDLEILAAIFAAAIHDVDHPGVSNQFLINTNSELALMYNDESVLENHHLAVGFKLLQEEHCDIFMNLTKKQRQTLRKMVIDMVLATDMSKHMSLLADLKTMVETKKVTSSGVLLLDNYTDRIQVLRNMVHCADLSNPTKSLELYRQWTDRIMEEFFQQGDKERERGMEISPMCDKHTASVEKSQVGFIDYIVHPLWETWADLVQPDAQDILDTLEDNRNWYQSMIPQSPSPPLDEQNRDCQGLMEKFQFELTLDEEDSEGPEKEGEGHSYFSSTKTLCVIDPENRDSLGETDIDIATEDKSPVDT
Sequence of Lysosomal acid glucosylceramidase (Homo sapiens) (P04062 whole entry, looked up): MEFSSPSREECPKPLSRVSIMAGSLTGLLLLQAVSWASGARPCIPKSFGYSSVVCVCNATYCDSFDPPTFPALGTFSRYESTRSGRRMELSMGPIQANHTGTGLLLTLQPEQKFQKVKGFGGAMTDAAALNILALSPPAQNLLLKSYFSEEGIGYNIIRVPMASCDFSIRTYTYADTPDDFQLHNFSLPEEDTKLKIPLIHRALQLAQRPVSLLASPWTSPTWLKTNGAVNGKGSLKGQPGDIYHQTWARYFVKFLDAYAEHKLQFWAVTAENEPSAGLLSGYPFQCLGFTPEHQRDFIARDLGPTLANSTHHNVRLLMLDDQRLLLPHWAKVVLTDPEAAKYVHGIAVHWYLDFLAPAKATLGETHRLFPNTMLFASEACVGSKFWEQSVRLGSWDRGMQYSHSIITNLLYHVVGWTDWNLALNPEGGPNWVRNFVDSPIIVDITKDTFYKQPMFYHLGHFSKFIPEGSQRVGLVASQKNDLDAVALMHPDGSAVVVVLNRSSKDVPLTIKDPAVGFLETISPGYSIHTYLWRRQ
Sequence of Ubiquitin carboxyl-terminal hydrolase 1 (Homo sapiens) (O94782 whole entry, looked up): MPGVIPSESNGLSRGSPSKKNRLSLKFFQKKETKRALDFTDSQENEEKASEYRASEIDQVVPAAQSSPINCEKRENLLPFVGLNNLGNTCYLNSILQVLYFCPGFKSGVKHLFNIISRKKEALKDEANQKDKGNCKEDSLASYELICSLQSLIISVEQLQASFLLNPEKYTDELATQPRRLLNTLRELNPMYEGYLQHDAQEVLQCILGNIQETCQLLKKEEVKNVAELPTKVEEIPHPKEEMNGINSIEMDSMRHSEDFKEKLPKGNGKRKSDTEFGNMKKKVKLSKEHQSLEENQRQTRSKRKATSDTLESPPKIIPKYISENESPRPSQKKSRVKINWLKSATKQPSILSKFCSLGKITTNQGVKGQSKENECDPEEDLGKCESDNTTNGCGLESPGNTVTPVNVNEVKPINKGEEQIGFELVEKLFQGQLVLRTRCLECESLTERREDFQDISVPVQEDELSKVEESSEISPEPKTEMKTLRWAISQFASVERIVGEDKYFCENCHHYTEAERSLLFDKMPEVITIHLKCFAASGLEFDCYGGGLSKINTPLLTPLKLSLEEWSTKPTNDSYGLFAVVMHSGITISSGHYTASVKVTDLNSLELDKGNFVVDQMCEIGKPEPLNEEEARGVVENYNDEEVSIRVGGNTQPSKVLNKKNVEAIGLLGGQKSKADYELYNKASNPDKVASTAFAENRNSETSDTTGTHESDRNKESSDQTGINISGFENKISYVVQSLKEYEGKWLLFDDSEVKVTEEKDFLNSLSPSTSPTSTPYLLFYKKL
Sequence of Dual specificity protein kinase CLK4 (Homo sapiens) (Q9HAZ1 whole entry, looked up): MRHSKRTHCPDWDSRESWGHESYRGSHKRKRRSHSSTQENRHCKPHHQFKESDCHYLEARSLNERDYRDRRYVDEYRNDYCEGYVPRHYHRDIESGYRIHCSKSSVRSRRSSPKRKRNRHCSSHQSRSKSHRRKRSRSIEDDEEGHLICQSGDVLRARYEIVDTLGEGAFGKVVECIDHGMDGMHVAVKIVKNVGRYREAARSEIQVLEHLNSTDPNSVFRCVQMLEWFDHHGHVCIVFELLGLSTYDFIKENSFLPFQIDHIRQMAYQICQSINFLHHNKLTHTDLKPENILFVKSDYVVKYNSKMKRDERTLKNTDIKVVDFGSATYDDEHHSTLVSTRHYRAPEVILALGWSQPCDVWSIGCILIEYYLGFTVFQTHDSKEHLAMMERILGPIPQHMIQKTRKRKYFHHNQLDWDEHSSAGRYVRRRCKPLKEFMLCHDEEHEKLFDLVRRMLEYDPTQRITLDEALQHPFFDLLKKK
Sequence of Glucocorticoid receptor (Homo sapiens) (P04150 whole entry, looked up, the tested form may be a part): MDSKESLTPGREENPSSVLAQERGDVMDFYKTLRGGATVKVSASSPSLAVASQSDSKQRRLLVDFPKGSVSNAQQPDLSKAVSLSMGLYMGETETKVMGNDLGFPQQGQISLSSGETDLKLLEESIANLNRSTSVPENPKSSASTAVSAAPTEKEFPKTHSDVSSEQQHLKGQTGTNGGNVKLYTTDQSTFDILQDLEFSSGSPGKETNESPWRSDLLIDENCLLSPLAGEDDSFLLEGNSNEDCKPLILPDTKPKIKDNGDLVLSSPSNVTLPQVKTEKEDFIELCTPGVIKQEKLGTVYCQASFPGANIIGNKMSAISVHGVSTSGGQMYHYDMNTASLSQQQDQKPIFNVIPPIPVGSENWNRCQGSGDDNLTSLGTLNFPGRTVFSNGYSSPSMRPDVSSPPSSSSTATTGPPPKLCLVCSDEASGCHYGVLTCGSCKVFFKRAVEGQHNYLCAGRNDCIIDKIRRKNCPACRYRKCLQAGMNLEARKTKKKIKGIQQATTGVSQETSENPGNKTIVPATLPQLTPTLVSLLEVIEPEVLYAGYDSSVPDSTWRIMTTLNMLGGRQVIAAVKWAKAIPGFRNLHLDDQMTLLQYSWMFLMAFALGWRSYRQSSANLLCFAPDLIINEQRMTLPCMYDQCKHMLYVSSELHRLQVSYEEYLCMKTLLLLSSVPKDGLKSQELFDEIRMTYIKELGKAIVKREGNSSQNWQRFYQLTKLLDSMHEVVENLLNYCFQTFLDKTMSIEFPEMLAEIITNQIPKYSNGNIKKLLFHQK
Sequence of Cytochrome P450 2D6 (Homo sapiens) (P10635 whole entry, looked up): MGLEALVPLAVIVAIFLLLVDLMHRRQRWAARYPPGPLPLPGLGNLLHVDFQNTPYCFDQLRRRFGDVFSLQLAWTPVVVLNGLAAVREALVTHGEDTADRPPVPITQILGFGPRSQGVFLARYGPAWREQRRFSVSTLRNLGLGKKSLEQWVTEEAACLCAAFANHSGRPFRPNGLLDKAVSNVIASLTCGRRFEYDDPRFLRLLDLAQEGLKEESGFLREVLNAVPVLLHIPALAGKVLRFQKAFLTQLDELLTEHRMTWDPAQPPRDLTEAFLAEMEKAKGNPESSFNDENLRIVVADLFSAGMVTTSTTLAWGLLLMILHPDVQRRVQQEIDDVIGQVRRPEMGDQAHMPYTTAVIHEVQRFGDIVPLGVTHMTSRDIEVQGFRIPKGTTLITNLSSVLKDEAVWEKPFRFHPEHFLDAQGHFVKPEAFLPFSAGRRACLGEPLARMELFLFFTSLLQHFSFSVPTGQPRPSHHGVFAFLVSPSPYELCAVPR
Sequence of Cytochrome P450 2C9 (Homo sapiens) (P11712 whole entry, looked up): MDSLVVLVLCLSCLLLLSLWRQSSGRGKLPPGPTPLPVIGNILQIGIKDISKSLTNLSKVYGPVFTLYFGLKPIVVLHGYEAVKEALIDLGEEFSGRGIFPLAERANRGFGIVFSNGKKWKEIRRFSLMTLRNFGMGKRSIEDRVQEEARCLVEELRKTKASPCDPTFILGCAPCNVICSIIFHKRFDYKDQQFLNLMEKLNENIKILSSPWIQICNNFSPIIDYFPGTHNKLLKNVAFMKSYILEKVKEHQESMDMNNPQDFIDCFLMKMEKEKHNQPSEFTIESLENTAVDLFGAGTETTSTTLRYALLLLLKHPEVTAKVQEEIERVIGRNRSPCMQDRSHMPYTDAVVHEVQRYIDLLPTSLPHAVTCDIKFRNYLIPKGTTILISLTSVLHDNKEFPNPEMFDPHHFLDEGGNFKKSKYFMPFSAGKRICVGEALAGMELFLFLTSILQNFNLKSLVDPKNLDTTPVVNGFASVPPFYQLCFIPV

| Compound | Potency [1] [µM] | activity change, negative = inhibition [2] [%] | activity change, negative = inhibition [3] [%] | activity, negative = inhibition [4] [%] | Potency [5] [µM] | Potency [6] [µM] | Potency [7] | Potency [8] | Potency [9] | Potency [10] | Potency [11] | Potency [12] | outcome [13] | Potency [14] | Potency [15] | Potency [16] | Potency [17] | Potency [18] |
| --- | --- | --- | --- | --- | --- | --- | --- | --- | --- | --- | --- | --- | --- | --- | --- | --- | --- | --- |
| COc1ncc2ncc(=O)n(CCc3ccccc3)c2n1 | > 11.4 | -10.9 | 4.91 | -13.6 | > 9.22 | > 46 | inactive | inactive | 14.1 µM (active) | 14.1 µM (active) | 10 µM (active) | inactive | inactive |  |  |  |  |  |
| COc1ccc(-c2nc3cnc(N(C)C)nc3n(C)c2=O)cc1 | > 11.4 | 11 | 6.21 | 10.4 | > 9.22 | > 46 | inactive | inactive | inactive | inactive | inactive | inactive | inactive |  |  |  |  |  |
| FC(F)(F)c1ccccc1-c1cncnc1NCc1ccccc1 | > 11.4 | -12.5 | -25.7 | 8.04 |  | > 46 | inactive |  | inactive | inactive | inactive | inactive | inactive |  |  |  |  |  |
| COc1cccc(Cn2c(=O)c(-c3ccccc3)nc3cncnc32)c1 | > 11.4 | -16.5 | -5.39 | -11.9 | > 9.22 | > 46 | inactive | inactive | inactive | inactive | inactive | inactive | inactive |  |  |  |  |  |
| N#Cc1cccc(-c2nc3cnc(N4CCOCC4)nc3n(Cc3ccc(F)cc3)c2=O)c1 | > 11.4 | -7.31 | 27.2 |  | > 9.22 | > 46 | inactive |  | inactive | inactive | inactive | inactive | inactive | inactive |  |  |  |  |
| CNc1ncnc2ccc(-c3ccc4c(c3)OCO4)cc12 | > 11.4 | -8.86 | 15.3 | 12.6 | > 46 | > 46 | inactive | inactive | 0.891 µM (active) | 0.631 µM (active) | 0.355 µM (active) | inactive | inactive |  |  |  |  |  |
| Cc1nc2cnc(Oc3ccccc3)nc2n(Cc2cccs2)c1=O | > 11.4 | -17.8 | 20.1 | -0.465 | > 9.22 | > 46 | inactive | inactive | inactive | inactive | inactive |  | inactive |  | inactive |  |  |  |
| Cc1cnc(CNc2ncncc2-c2cccc(NS(C)(=O)=O)c2)cn1 | > 11.4 | 3.85 | -0.565 | 13.1 | > 46 | > 46 | inactive | inactive | inactive | inactive | inactive | inactive | inactive |  | inactive | 3.16 µM (active) |  |  |
| COc1ncc2nc(-c3ccc(Cl)cc3)c(=O)n(C)c2n1 | > 11.4 | -10.2 | 8.73 | 1.71 | > 9.22 | > 46 | inactive | inactive | inactive | inactive | inactive | inactive | inactive |  | inactive |  |  |  |
| c1nc(NCCN2CCOCC2)c2cc(-c3ccoc3)ccc2n1 | > 11.4 | -17.7 | -0.57 | -6.63 |  | > 46 | inactive | inactive | 0.708 µM (active) | 0.891 µM (active) | 0.355 µM (active) | inactive | inactive |  | inactive |  | 2 µM (active) |  |
| O=c1c(-c2ccc(Cl)cc2)nc2cnc(Nc3ccccc3)nc2n1C1CC1 | > 11.4 | -1.39 | -9.46 | -0.41 | > 9.22 | > 46 | inactive | inactive | inactive | inactive | inactive | inactive | inactive |  |  |  |  |  |
| CCNc1ncc2nc(-c3ccc(F)cc3)c(=O)n(CCc3ccccc3)c2n1 | > 11.4 | 12.6 | -12.8 |  | > 9.22 | > 46 | inactive |  | inactive | inactive | inactive | inactive | inactive |  |  |  |  | 0.398 µM (active) |
| COCCn1c(=O)c(-c2ccccc2)nc2cnc(N3CCOCC3)nc21 | > 11.4 | -10.7 | 18.3 | -4.75 | > 9.22 | > 46 | inactive | inactive | inactive | inactive | inactive | inactive | inactive |  |  |  |  |  |
